Source: PubChem BioAssay
G9a inh: inhibitors of human histone lysine methyltransferase G9a; Potency, µM (titrated, usually from 102 µM), inactives show top-dose activity, negative = inhibition, actives largely listed as inhibitors; AID 504332; Q96KQ7; G9a H3K9 monomethylation, AlphaScreen, 2 h; actives 8.8% (n = 350,000); note: % is set by controls: 0 for no effect and ±100 for the full control effect; nearly all actives have a fitted effect of over 75% in size
Target sequence (Q96KQ7 913-1193 limits assumed): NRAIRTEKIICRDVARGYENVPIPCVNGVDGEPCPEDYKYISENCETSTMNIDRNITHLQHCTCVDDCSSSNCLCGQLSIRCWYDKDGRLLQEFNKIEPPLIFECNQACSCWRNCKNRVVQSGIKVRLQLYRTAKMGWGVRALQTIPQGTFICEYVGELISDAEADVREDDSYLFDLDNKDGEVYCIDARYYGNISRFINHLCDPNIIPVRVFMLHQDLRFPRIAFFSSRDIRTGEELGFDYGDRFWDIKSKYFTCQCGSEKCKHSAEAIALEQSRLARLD
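Methyltransferase reactions run at room temperature for 2 h (20 nM enzyme, 500 nM biotin-H3K9 peptide, 20 uM SAM) after a 15 min compound preincubation; product detected by AlphaScreen beads and anti-H3K9me1 antibody.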
JMJD2A Tudor: JMJD2A Tudor domain (human) inhibition. AlphaScreen JMJD2A-Tudor / H3K4me3 peptide binding. Potency, µM (doses to about 114 µM), for the others: at the highest dose activity change, negative = inhibition, most hits filed as inhibitors. actives 4.4% (n = 390,000). AID 504339; note: % is set by controls: 0 for no effect and ±100 for the full control effect; nearly all actives have a fitted effect of over 50% in size
HP1b binding inh: HP1-beta chromodomain-methylated histone interaction inhibition; Potency, µM (highest dose often 114 µM), inactives show at the highest dose activity change, negative = inhibition, hits mostly inhibitors; AlphaScreen HP1-beta / biotin-H3K9me3 peptide binding; P83916; AID 540317; actives 0.56% (n = 390,000); note: nearly all actives have a fitted effect of over 70% in size
Target sequence (P83916 whole entry, looked up): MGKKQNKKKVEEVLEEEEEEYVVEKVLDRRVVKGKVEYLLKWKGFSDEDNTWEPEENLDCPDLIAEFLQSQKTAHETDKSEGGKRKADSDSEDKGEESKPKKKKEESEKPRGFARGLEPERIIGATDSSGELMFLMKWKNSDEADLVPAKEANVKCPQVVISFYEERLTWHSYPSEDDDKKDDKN
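HP1-beta protein (50 nM final) preincubated 30 min at room temperature with biotinylated H3(1-18)K9me3 peptide (50 nM) in PBS pH 7.4, 0.01% Tween-20, then compound added for 30 min. AlphaScreen streptavidin donor/nickel chelate acceptor beads (10 ug/mL final), 30 min dark, luminescence read.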
BAZ2B inh: BAZ2B (human) inhibition; AlphaScreen BAZ2B-H3K14Ac peptide displacement; Potency, µM (highest dose often 114 µM), for inactives: at the top dose activity change, negative = inhibition, hits mostly inhibitors; actives 4.4% (n = 360,000); AID 504333; note: % is set by controls: 0 for no effect and ±100 for the full control effect; nearly all actives have a fitted effect of over 60% in size
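AlphaScreen displacement of biotin-H3(5-23)K14Ac peptide (50 nM final) from BAZ2B (50 nM final) in PBS pH 7.4, 0.01% Tween-20; complex preformed 30 min RT, then compounds (top 110 uM) 30 min RT, beads 20 min dark.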
GLS inh: glutaminase GLS (human) inhibition | O94925 | GLS enzymatic activity, qHTS titration | Potency, µM (doses to about 45.5 µM), without a hit: at the top dose activity change, negative = inhibition, hits mostly inhibitors | actives 0.21% (n = 410,000) | AID 624170; note: % is set by controls: 0 for no effect and ±100 for the full control effect
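Compounds were pin-transferred onto hKGA, after which L-glutamine (1 mM solution) and a detection mix of glutamate oxidase, HRP and Amplex Red were added. Initial and 30 min RT fluorescence reads were collected.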
* hit, by the source's call; ? = inconclusive; . = no result given; ! = repeats disagree; [ ] = remark or other dose. A selection: hits, their analogues and other compounds. The true share with any hit is near 10%. Calls come from the whole dose curve; as a rule, active = well fitted curve in the direction sought with a large enough effect; inconclusive = small, poorly fitted or top-dose-only effect, or another doubt; inactive = no such curve, though single readings can be large; an effect the other way counts as inactive or inconclusive. Potency is the fitted concentration of half-maximal effect.

SMILES | G9a inh | JMJD2A Tudor | HP1b binding inh | BAZ2B inh | GLS inh
CCN(CC)C(=O)c1ccc(NC(=O)c2cccc(C(F)(F)F)c2)cc1 | 15% | -2% | 40% | -2% | 2%
Cc1ccc(-n2c(/C=C/c3ccccc3)nc3ccccc3c2=O)cc1Cl | 10%[59 µM] | -4% | 17% | 2% | 3%
Fc1ccc2c(c1)nnn2C1CCN(Cc2nnnn2CCc2ccccc2)CC1 | 50µM* | -22% | 27% | ? | 13%
Cc1ccc(-c2csc(NC(CO)c3nc4ccccc4n3CCOCCO)n2)cc1 (centres undefined) | . | ? | -4% | . | 9%
Nc1ccccc1 | . | . | . | . | -1%
CC[C@H]1C[C@H]2[C@@H]3CCC4=CC(=O)CC[C@@H]4[C@H]3CC[C@]2(C)[C@H]1O | . | . | . | . | -6%
O=c1[nH]c(=S)[nH]c(O)c1C(c1ccccn1)c1c(O)[nH]c(=S)[nH]c1=O | 5µM* | ? | 18% | 20µM* | 1%
COC(=O)c1c(C)n(Cc2ccco2)c2ccc(O)cc12 | ? | -12% | 13% | -35% | -2%
COc1ccc(-n2c(-c3ccccc3F)nc3ccccc3c2=O)cc1 | . | . | . | . | 2%
O=C1C=CC2C3C(=O)N(c4ccccc4)C(=O)C3C1N2Cc1ccccc1 (centres undefined) | . | -3% | 44% | . | -4%
CCCCC1C(=O)NC(=S)N(C)C1=O (centres undefined) | . | 79µM* | -1% | . | 11%
Cc1ccccc1-n1nc(C)c2c1NC(=O)CSC2c1ccc(Cl)cc1 (centres undefined) | 13µM* | -30% | -10% | ? | 15%
COc1cc2c(cc1OC)C1[C@H]3C(=CC[C@H]1OC2O)CCN3C (some centres undefined) | . | -6% | 52% | . | -1%
CC(=NCCC1=CCCCC1)c1c(O)n(C)c(=O)n(C)c1=O | 3%[0.501 µM] | -15% | -2% | -2% | -13%
COc1ccc(N2C(=O)CC(=O)NC2=O)cc1 | -42%[59 µM] | -5% | 30% | -27% | -9%
CNCCc1nc(N)n[nH]1 | 56µM* | -8% | 15% | ? | 6%
O=C(N/N=C/c1c(O)n(Cc2ccccc2)c(=O)[nH]c1=O)c1ccncc1 | -37% | ? | 18% | 50µM* | 4%
COc1ccc(N2CCN(CCCN)CC2)cc1 | . | 10µM* | ? | . | 43%
Cc1ccc(OCC(=O)N2CCN(CCc3ccncc3)CC2)cc1C | -5%[59 µM] | 6% | 32% | -13% | 1%
CC(OC(=O)COc1ccc(Nc2ccccc2)cc1)C(=O)N(C)c1ccccc1 (centres undefined) | 40µM* | 35µM* | ? | 22µM* | ?
CCCCCCCn1c(=O)c(C(=O)Nc2cnccn2)c(O)c2ccccc21 | 0% | 8% | 70% | 5% | 17%
CC(C)c1oc(=O)cc2c1[C@@H](O)[C@H]1OC(=O)[C@@]3(C)C[C@@H](O)[C@@H](O)[C@@]2(C)C13 (some centres undefined) | -19% | -8% | 16% | 40% | -2%
COc1cccc(CNCCc2ccc3c(c2)OCO3)c1OC | 9%[0.501 µM] | 79µM* | -13% | 56µM* | 1%
COc1ccc(C(O)P(=O)(OCC(C)C)c2ccc(N(C)C)cc2)c(OC)c1 (centres undefined) | ? | -16% | 18% | -17% | 20%
Cc1ccc(C)c(CN2C(=O)c3ccccc3S(=O)(=O)c3ccc(C(=O)N4CCCCCC4)cc32)c1 | -10%[59 µM] | -24% | 14% | ? | 6%
SMILES | G9a inh | JMJD2A Tudor | HP1b binding inh | BAZ2B inh | GLS inh
O=C(/C=C/c1ccc2c(c1)OCO2)c1c(O)n(CCC2=CCCCC2)c(=O)[nH]c1=O | 11µM* | -11% | 14% | 9% | 19%
C[C@]12CCC(=O)C=C1CCC1C2CC[C@@]2(C)C1CC[C@]2(C)O (some centres undefined) | . | -17% | 8%[57 µM] | . | 0%
CN1C(=O)C(c2ccc([N+](=O)[O-])cc2[N+](=O)[O-])C(=O)N(C)C1=O | 8%[2.33 µM] | ? | 18% | 50µM* | 1%
COc1ccc2c(c1OC)C(=O)O[C@H]2[C@H]1c2cc3c(cc2CCN1C)OCO3 | 21%[21.5 µM] | . | . | . | .
CC(=O)c1cccc(OCC(O)CN2CC=C(c3ccccc3)CC2)c1 (centres undefined) | ? | 2.8µM* | -35% | 71µM* | -19%
CCCCn1c(O)c(/C=N/N2CCCCC2c2cccnc2)c(=O)[nH]c1=S (centres undefined) | 8.9µM* | -8% | 30% | -7% | 0%
COc1ccc2nc(NC(=O)c3nc(S(=O)(=O)Cc4cccc(C)c4)ncc3Cl)sc2c1 | -5%[59 µM] | -17% | 41% | -16% | 0%
Brc1cccc(CNCCc2ccc3c(c2)OCO3)c1 | . | 22µM* | -34% | 56µM* | 3%
Cc1cccc(N2CCN(Cc3ccc4c(c3)OCO4)CC2)c1C | 7.9µM* | 28µM* | ? | 50µM* | 3%
CCOC(=O)c1c(C)n(Cc2ccco2)c2ccc(OC)cc12 | 9% | -12% | 19% | 19% | 5%
COC(=O)C(O)(c1ccc(N(C)C(=O)c2cccs2)cc1)C(F)(F)F (centres undefined) | -7% | 22µM* | -1% | -8% | ?
COc1ccc2o/c(=N\O)c(C(=O)Nc3ccc(C)cc3)cc2c1 | 50µM* | -22% | 22% | -4% | 25%
O=[N+]([O-])c1ccc(-c2ccccc2)c([As](=O)(O)O)c1 | 13µM* | -19% | 51% | ? | -5%
Cc1cccc(-n2c(CC3C(=O)Nc4ccc(C)cc43)nc3ccccc3c2=O)c1 (centres undefined) | ? | -31% | 11% | -31% | 7%
Cc1ccc(-n2c(O)c(/C=N/Nc3ccccc3)c(=O)[nH]c2=O)cc1C | 7.9µM* | -24% | 25% | -24% | 25%
NC(=O)CSP(=O)(c1ccccc1)c1ccccc1 | 13µM* | -31% | 18% | -22% | -5%
CNc1ccc2oc(C[C@@H]3OC4(CC[C@@H]3C)O[C@H]([C@@H](C)C(=O)c3ccc[nH]3)[C@H](C)C[C@H]4C)nc2c1C(=O)O (some centres undefined) | 16µM* | . | . | . | .
COc1cc(N2CCOCC2)ccc1/C=C1\C(=O)NC(=O)N(Cc2ccc3c(c2)OCO3)C1=O | 40µM* | -31% | -10% | ? | 98%
CNc1cc(Cl)c2nonc2c1[N+](=O)[O-] | 25µM* | -23% | -14% | -31% | 0%
O=C(O)c1sccc1Oc1ccc(F)cc1[N+](=O)[O-] | 35µM* | -20% | 21% | ? | 2%
FC(F)OC(F)(F)C(F)Cl (centres undefined) | 9%[12.7 µM] | . | . | . | 7%
COC(=O)C1=C(c2ccc(F)cc2F)C[C@@H]2CC[C@H]1N2C(=O)NCCOc1ccccc1Cl | 14%[2.33 µM] | -9% | 56% | 3% | -6%
Cn1c(O)c(C2=NNC(c3ccc(Cl)cc3)C2)c(=O)n(C)c1=O (centres undefined) | . | -3% | 30% | 45µM* | 1%
Cc1cc(OCC(=O)NCc2ccncc2)c2c3c(c(=O)oc2c1)CCCC3 | 18% | -20% | 32% | -31% | 0%
CCNC(=O)[C@H]1O[C@@H](n2cnc3c(N)ncnc32)[C@H](O)[C@@H]1O | 7%[59 µM] | -1% | 37% | -7% | -7%
